The values below come from PMC5913336, “True equilibrium measurement of transcription factor-DNA binding affinities using automated polarization microscopy”.

For the assay, the target named is T1, GATAe (Drosophila melanogaster, UniProt Q9VF00 512-604).
T1 sequence: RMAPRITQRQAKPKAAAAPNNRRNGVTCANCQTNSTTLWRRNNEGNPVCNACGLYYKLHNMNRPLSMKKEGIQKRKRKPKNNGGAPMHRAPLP
Nature of the assay: FP; 33 mM phosphate pH 7.0, 90 mM NaCl, 0.01% Tween 20, 0.1 mM DTT, 0.5% agarose; room temperature. As to conditions: tags: N-GST (pGEX-6P-1, kept); dsDNA, one strand shown.
As for CATGTTGTCTAC, the binding signal is 9.99 Kd / Kd of best base at the position. As for CATGTTTTCTAC, the binding signal is 35.6 Kd / Kd of best base at the position. As for CAAGTTATCTAC, the binding signal is 2.12 Kd / Kd of best base at the position. CATGATATCTAC: the binding signal is 2.32 Kd / Kd of best base at the position.

Consider CATGTAATCTAC, for which the binding signal was 2.43 Kd / Kd of best base at the position.

On to CATGTTATCTAT, for which the binding signal is 1.52 Kd / Kd of best base at the position. Turning to TATGTTATCTAC, the binding signal was 1.62 Kd / Kd of best base at the position.

Turning to CATGTTATCTGC, the binding signal was 1.67 Kd / Kd of best base at the position.

Turning to CATGTTAACTAC, the binding signal is 9.8 Kd / Kd of best base at the position. Same read-out and setting: under CCTGTTATCTAC stands 1.53 Kd / Kd of best base at the position. As to CATGTGATCTAC, the binding signal is 11.2 Kd / Kd of best base at the position. Still for that read-out and setting: under CACGTTATCTAC stands 1.57 Kd / Kd of best base at the position. Still for that read-out and setting: under CAGGTTATCTAC stands 1.9 Kd / Kd of best base at the position; under CATGTTATCTAA, 1.53 Kd / Kd of best base at the position. Still for that read-out and setting: the figure for CATGTTATGTAC is 25.2 Kd / Kd of best base at the position. Take CATGTTATCCAC: the binding signal was 3.95 Kd / Kd of best base at the position. The same measure, in the same setting: the figure for CATGTTATTTAC is 15.3 Kd / Kd of best base at the position.

In the case of CATGTTCTCTAC, the binding signal was 42.3 Kd / Kd of best base at the position. As to AATGTTATCTAC, the binding signal was 1.68 Kd / Kd of best base at the position.

For CATGTTACCTAC, the binding signal is 20.8 Kd / Kd of best base at the position. For CGTGTTATCTAC, the binding signal is 1.55 Kd / Kd of best base at the position.

With CATATTATCTAC, the binding signal is 2.02 Kd / Kd of best base at the position. As to CATGTTATCAAC, the binding signal was 1.76 Kd / Kd of best base at the position.

As for CATGTTAGCTAC, the binding signal was 25.2 Kd / Kd of best base at the position. For CATGTTATATAC, the binding signal was 17.7 Kd / Kd of best base at the position. Consider CTTGTTATCTAC, for which the binding signal is 1.46 Kd / Kd of best base at the position. With GATGTTATCTAC, the binding signal was 1.64 Kd / Kd of best base at the position. As usually defined, the Kd is the free concentration of one partner at which half of the binding sites on the other are occupied at equilibrium, for simple one-to-one binding. High values mean a looser complex, low ones a tighter complex. As for CATGTTATCTAC, the Kd was about 7.3 nM. As to CATGTTATCGAC, the binding signal was 2.3 Kd / Kd of best base at the position.

Turning to CATGGTATCTAC, the binding signal is 3.02 Kd / Kd of best base at the position. Consider CATGTCATCTAC, for which the binding signal is 13.1 Kd / Kd of best base at the position.

CATGTTATCTTC: the binding signal was 1.72 Kd / Kd of best base at the position.

On to CATGTTATCTAG, for which the binding signal is 1.71 Kd / Kd of best base at the position.

Take CATGCTATCTAC: the binding signal was 2.34 Kd / Kd of best base at the position.

Regarding CATGTTATCTCC, the binding signal is 1.58 Kd / Kd of best base at the position. Same read-out and setting: under CATTTTATCTAC stands 1.94 Kd / Kd of best base at the position; under CATCTTATCTAC, 1.22 Kd / Kd of best base at the position.
